# MCF10A rereplic: DNA re-replication induction in MCF 10a cells; MCF 10A DNA re-replication, Hoechst nuclear intensity, 48 h; Potency, µM (top dose mostly 46.1 µM), usual class: activators; 350,000 compounds, 2.9% hits; AID 624296; also: nearly all actives have a fitted effect of over 50% in size
# IL-1B inflam inh: inflammasome signaling inhibition, IL-1 beta readout | 360,000 compounds, 4.7% hits | AID 743279 | activity change, % at 57.5 µM | THP-1 LPS/ATP IL-1B secretion, AlphaLISA, 16 h; active compounds read low; in the data active = activity change below about -50%; inconclusive = mostly about -30% to -49%
#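 Secreted IL-1B measured by AlphaLISA bead assay after 16 h compound exposure of THP-1 cells; compounds (final up to 57.5 uM) added 1 h before LPS (250 ng/mL) and ATP (1.25 mM) stimulation; lower signal means less secretion.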
# SW480 rerep: induces DNA re-replication in SW480 colon adenocarcinoma cells; Potency, µM (highest dose often 46.1 µM), hits mostly activators; 340,000 compounds, 1.8% hits; SW480 DNA re-replication, Hoechst DNA content imaging, 48 h; also: nearly all actives have a fitted effect of over 55% in size
#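 Treated cells incubate 48 hr (37 C, 5% CO2), are stained 40 min with Hoechst, and nuclear fluorescence is enumerated; a rise in nuclei with high DNA signal marks re-replication.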
# Gal4-VP16 FLuc: Gal4-VP16 reporter inhibition counter-screen; Drosophila S2 Gal4-VP16 UAS-luciferase, luminescence, 20 h; Potency, µM (doses to about 53.6 µM), hits mostly inhibitors; 310,000 compounds, 3.5% hits;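 also: Gal4-VP16 expression switched on by copper sulfate through the metallothionein promoter; nearly all actives have a fitted effect of over 50% in size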
# RORgamma inh: inhibitors of mouse ROR gamma transcriptional activity | Drosophila S2 Gal4-RORgamma UAS-luciferase reporter, 20 h | P51450 | Potency, µM (series often up to 53.6 µM), actives largely listed as inhibitors | 310,000 compounds, 5.4% hits; also: nearly all actives have a fitted effect of over 60% in size
# Target sequence (P51450 whole entry, looked up, the tested form may be a part): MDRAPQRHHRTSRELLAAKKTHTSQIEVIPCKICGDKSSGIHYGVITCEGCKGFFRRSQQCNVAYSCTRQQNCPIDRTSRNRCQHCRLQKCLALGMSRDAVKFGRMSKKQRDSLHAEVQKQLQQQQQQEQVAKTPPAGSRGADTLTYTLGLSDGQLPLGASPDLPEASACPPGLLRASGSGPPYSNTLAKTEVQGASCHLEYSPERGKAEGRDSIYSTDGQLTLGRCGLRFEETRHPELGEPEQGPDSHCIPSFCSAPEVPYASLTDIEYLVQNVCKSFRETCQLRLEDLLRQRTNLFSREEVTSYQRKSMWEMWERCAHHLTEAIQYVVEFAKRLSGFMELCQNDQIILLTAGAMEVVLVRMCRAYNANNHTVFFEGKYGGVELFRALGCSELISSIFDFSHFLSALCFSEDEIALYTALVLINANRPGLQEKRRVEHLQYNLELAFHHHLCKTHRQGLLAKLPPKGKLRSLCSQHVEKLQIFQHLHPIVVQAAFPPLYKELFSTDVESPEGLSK
#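 Drosophila S2 cells stably expressing Gal4-DBD/mouse RORγ fusion under metallothionein promoter plus UAS-luciferase; compound 1 h, then 700 uM CuSO4 induction for 20 h at ambient temperature; inhibition read as reduced luminescence.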
# Numbers stand for hits; . = inactive; ? = inconclusive; / = not tested or not shown; [ ] = dose if it differs, or a comment. Rows were chosen to be rich in hits. Some 11% of all compounds tested hit in one or more screens of this group. Unless noted, calls follow the shape of the dose curve; as a rule, active = well fitted curve in the direction sought with a large enough effect; inconclusive = small, poorly fitted or top-dose-only effect, or another doubt; inactive = no such curve, though single readings can be large; an effect the other way counts as inactive or inconclusive.
SMILES,MCF10A rereplic,IL-1B inflam inh,SW480 rerep,Gal4-VP16 FLuc,RORgamma inh
CC(=O)NC(Cc1c[nH]c2ccccc12)C(=O)Nc1ccc2c(c1)OCO2 (configuration not stated),.,.,.,.,.
COc1ccc(OCCOC(=O)c2cc(S(=O)(=O)N3CCOCC3)c(Cl)cc2Cl)cc1,?,-94,.,/,/
CCOc1ccc(/C=N/NC(=S)NC2CC3C=CC2C3)cc1 (configuration not stated),.,.,?,3.16µM,1µM
N#CCCC(CCC#N)(CCC#N)c1cc[n+](CCc2ccccn2)cc1,.,.,.,/,/
Oc1cccc(Nc2nc(O)c(/C=C3\C=Nc4ccccc43)s2)c1,?,.,?,?,?
COc1ccccc1Nc1nc(-c2cccnc2)cs1,.,-95,.,.,?
S=C(Nc1ccc(Cl)cc1)N1CCCCC1,.,.,.,?,10µM
CC(C)N1CCC1(C)C(=O)Nc1nccc2cccnc12 (configuration not stated),/,.,/,/,/
COc1ccc(C(=O)CC(=O)C(=O)Nc2cccc([N+](=O)[O-])c2C)cc1,?,.,?,?,10µM
Cc1ccc(NC(=S)NCCc2c[nH]c3ccccc23)cc1,.,.,.,20µM,7.9µM
COc1ccc(-c2cc3c(=O)n(CC(=O)NCCCN4CCN(Cc5ccccc5)CC4)ncn3n2)cc1,.,.,.,.,.
CS(=O)(=O)N1CCC2(CC1)CN(C(=O)Nc1ccccc1)C2,/,/,/,.,.
COC(=O)c1ccc(C(/C=C/[C@@H](C)C(=O)NCCN2CCCC2)NC(=O)OCc2ccccc2)cc1 (some centres not stated),/,/,/,.,.
CC(=O)c1csc(-c2cccc(-c3nc4ccc(Cl)cn4c3NC3CCCCC3)c2)c1,?,.,?,/,/
COC(=O)[C@]12CCCCC=C1N(CCc1ccc(OC)c(OC)c1)C(=O)[C@H](CC(=O)N1CCOCC1)C2,/,.,/,/,/
Fc1ccc(-c2nnc(Cc3nnc(-c4ccc(F)cc4)o3)o2)cc1,.,.,.,?,5µM
O=Nc1c(-c2ccccc2)cc2ccccn12,?,.,.,?,.
Cn1c(=O)c(NCCc2ccccc2)c2c3c(cccc31)C(=O)c1ccccc1-2,5.8µM,.,18.4µM,.,.
Cn1nc(C(=O)Nc2cccc(S(=O)(=O)N3CCCCC3)c2)c2ccccc2c1=O,.,-54,.,/,/
Cc1ccc(NC(=O)CSc2nnc(-c3ccco3)c(-c3ccco3)n2)cc1,5.8µM,.,16µM,.,.
CCO[C@H]1OC(C(=O)N2CCN(Cc3ccc4c(c3)OCO4)CC2)=C[C@@H](c2ccc(C(F)(F)F)cc2)[C@@H]1CCCO,?,-77,.,.,.
Cc1c(NC(=O)c2cc(-c3cccs3)nc3ccccc23)c(=O)n(-c2ccccc2)n1C,.,-89.4,.,.,.
CC1(C(=O)NS(=O)(=O)Cc2ccccc2)CCN1C(=O)CCc1ccccc1 (configuration not stated),/,.,/,/,/
Cc1nc2ccc(NC(=O)c3ccc4ccccc4n3)cc2s1,.,.,.,.,.
CCN(CC)CCC(c1ccc(OC)cc1)c1c(OC)cc(OC)c2c(C)cc(=O)oc12 (configuration not stated),/,/,/,.,.
SMILES,MCF10A rereplic,IL-1B inflam inh,SW480 rerep,Gal4-VP16 FLuc,RORgamma inh
COc1ccc(N2C(=O)CC(Sc3nc4ccccc4s3)C2=O)cc1 (configuration not stated),?,.,.,?,5µM
O=c1c2ccc(Cl)cc2nc(-c2cccc(C(F)(F)F)c2)n1O,?,.,?,3.5µM,7.1µM
OCC1CCN(Cc2cn(Cc3ccccc3)nc2-c2cc3ccccc3o2)CC1,.,-55.8,.,.,.
COc1cc(OC)c2c(-c3cccc(-c4ccc(O)cc4)c3)cc(=O)oc2c1,?,.,?,?,.
Cc1ccccc1N1CCN(C(=O)c2ccc(Oc3ccc(C(F)(F)F)cn3)cc2)CC1,.,-73,?,?,?
COc1ccc(C(=O)O)cc1NC(=S)NC(=O)C(c1ccccc1)c1ccccc1,?,.,.,.,.
COc1ccc2nc(Nc3nc4cc5c(cc4s3)OCO5)sc2c1,?,.,?,11µM,4.5µM
COc1cc(CNCCc2ccc(S(N)(=O)=O)cc2)ccc1OCC(=O)NC(C)(C)C,.,.,.,.,.
COc1ccc(Cc2nnc(NC(C)=O)s2)cc1,.,.,.,.,.
Cc1ccc(O)c(NC(=O)c2noc3c2CCc2ccccc2-3)c1,?,.,15µM,.,.
O=C(Nc1cccc(S(=O)(=O)N2CCCCC2)c1)Nc1ccc(Cl)cc1Cl,7.3µM,-87,?,?,.[10 µM]
COc1ccc(C2CC(c3ccc(Cl)cc3)=NN2c2ccc(S(N)(=O)=O)cc2)cc1 (configuration not stated),?,.,0.82µM,/,/
Cc1nc(-c2ccc(F)cc2)c(CC(=O)N(C)CC(=O)Nc2ccc(Cl)c(C(F)(F)F)c2)s1,?,.,?,/,/
O=C(c1ccco1)N1CCC2(CC1)CCN(c1cccc(-c3ccccc3)c1)CC2,/,/,/,.,.
CC(=O)Nc1ccc(S(=O)(=O)O)c(OC(C)=O)c1,.,.,.,/,/
CCOc1ccc(OCc2cccc(C(=O)O)c2)cc1,.,.,.,?,1.58µM
Cc1ccc(C)c(NC(=O)CN(C)C(=O)COc2cccc3c2OC(C)(C)C3)c1,.,.,.,/,/
CCNc1ncc2nc(-c3ccc(Cl)cc3)c(=O)n(-c3ccccc3)c2n1,/,/,/,.,.
Cc1nc2ccc(Br)cn2c1C(=O)N/N=C\c1ccccc1Cl,?,.,?,?,7.08µM
Cc1ccc(N2CCN(c3ncccc3[N+](=O)[O-])CC2)c(C)c1,.,-50,.,.,.
O=[N+]([O-])c1ccc(CSc2nnc(-c3cccnc3)o2)cc1,.,.,.,.,.
Cc1cc(N2CCCC2)c(F)cc1/C=C\[N+](=O)[O-],?,-68,29µM,.,.
CSc1ccc(Cn2c(C)c(C(=O)NCc3ccco3)sc2=O)cc1,/,-101.3,/,/,/
CCN(c1cccc(C)c1)S(=O)(=O)c1cnc[nH]1,20.6µM,.,.,.,.
O=C(NCc1ccc2c(c1)OCO2)Nc1ccc(F)cc1,.,.,.,.,.
SMILES,MCF10A rereplic,IL-1B inflam inh,SW480 rerep,Gal4-VP16 FLuc,RORgamma inh
Cc1ccccc1OCC(=O)Nc1c2c(nn1C(C)(C)C)CS(=O)(=O)C2,.,.,18µM,.,.
COC(=O)c1ccc(CSC(=N)N)o1,?,/,?,.,.
CSc1ccc(Cn2c(C)c(C(=O)NCCC#N)sc2=O)cc1,/,.,/,/,/
CCN(c1cccc(C)c1)S(=O)(=O)c1c(C)[nH]c(=O)[nH]c1=O,.,.,.,.,.
CC1CCCN(c2ccc(C(=O)Nc3nnc(C4CC4)s3)cc2[N+](=O)[O-])C1 (configuration not stated),.,.,.,?,13µM
CC(/C=C/c1ccccc1)=N\NC(=O)c1ccc2c(c1)OCCO2,.,.,18.4µM,?,12.6µM
CC(C)(C)n1nc2c(c1NC(=O)c1ccc(Cl)c([N+](=O)[O-])c1)CS(=O)(=O)C2,.,-98,.,.,.
C#Cc1ccc2c(c1)C(=O)N(C)Cc1c(C(=O)OCCCOC(=O)c3ncn4c3CN(C)C(=O)c3cc(C#C)ccc3-4)ncn1-2,/,/,/,.,.
O=C(N/N=C/c1cccnc1)c1cccc(S(=O)(=O)Nc2cccc(Cl)c2)c1,.,.,.,.,.
C=C1C[C@@]23C[C@@]1(O)CC[C@@H]2[C@]12C=C[C@@H](O)[C@](C)(C(=O)O1)[C@@H]2[C@@H]3C(=O)O,/,/,/,.,.
Cc1cccc(NC(=S)NCCC(C)C)c1,.,.,.,?,.

# High-throughput results deposited in PubChem by National Center for Advancing Translational Sciences (NCATS).
